GLS inhibitor: glutaminase GLS (human) inhibition; GLS enzymatic activity, qHTS titration; Potency, µM (series often up to 45.5 µM), inactives show top-dose activity change, negative = inhibition, most hits filed as inhibitors; actives 0.21% (n = 410,000); O94925; note: % is set by controls: 0 for no effect and ±100 for the full control effect
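Compounds were pin-transferred onto hKGA, after which L-glutamine (1 mM solution) and a detection mix of glutamate oxidase, HRP and Amplex Red were added. Initial and 30 min RT fluorescence reads were collected.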
GLP-1R agonist: agonists of human GLP-1 receptor. P43220. HEK293 GLP-1R CRE-luciferase, luminescence, 4-6 h; cells express a hypersensitive GLP-1R form. Potency, µM (top dose mostly 45.6 µM), inactives show top-dose activation, actives largely listed as activators. actives 0.007% (n = 380,000). AID 624172; note: % of control where 0% means no effect
GLP1R inv ag: acts as inverse agonist at human GLP-1 receptor | Potency, µM (titrated, usually from 38.3 µM), inactives show top-dose activity change, negative = inhibition, usual class: inhibitors | HEK293 GLP-1R CRE-luciferase, luminescence, 24 h; GLP-1R form is constitutively active | actives 1.6% (n = 410,000) | AID 624417; note: % is set by controls: 0 for no effect and ±100 for the full control effect; nearly all actives have a fitted effect of over 55% in size
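Inverse agonists were sought by their lowering of basal cAMP reporter luciferase output in HEK293 cells stably carrying constitutively active human GLP-1R, after 24 h compound treatment.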
ALOX12 inh: blocks human arachidonate 12S-lipoxygenase. P18054. purified 12hLO, xylenol orange hydroperoxide absorbance. Potency, µM (doses to about 108 µM), inactives show at the top dose activity change, negative = inhibition, actives largely listed as inhibitors. actives 1.1% (n = 580,000). AID 1671190; note: % is set by controls: 0 for no effect and ±100 for the full control effect
Target sequence (P18054 whole entry, looked up): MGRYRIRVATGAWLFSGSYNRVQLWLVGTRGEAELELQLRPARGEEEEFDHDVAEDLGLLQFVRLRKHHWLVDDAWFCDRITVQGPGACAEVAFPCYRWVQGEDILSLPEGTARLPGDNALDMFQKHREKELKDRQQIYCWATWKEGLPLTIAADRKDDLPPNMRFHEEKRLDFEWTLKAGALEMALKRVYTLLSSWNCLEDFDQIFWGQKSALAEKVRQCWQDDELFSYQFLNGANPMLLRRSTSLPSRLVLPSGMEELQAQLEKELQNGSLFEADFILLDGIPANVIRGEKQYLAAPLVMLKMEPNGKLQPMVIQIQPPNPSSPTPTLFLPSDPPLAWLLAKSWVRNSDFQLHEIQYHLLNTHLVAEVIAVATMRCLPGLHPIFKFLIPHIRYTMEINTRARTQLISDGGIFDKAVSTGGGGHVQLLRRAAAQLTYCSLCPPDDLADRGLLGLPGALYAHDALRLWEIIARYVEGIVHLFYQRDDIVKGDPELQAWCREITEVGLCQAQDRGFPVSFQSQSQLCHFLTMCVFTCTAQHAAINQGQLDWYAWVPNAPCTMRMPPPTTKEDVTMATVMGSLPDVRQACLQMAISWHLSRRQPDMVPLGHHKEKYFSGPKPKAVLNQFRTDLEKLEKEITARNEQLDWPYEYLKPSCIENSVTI
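Purified human 12hLO (150 nM final) in 25 mM Hepes, 0.01% Triton X-100, pH 7.0 was preincubated 15 min at room temperature with compound. Then 40 uM arachidonic acid was added, 30 min. Hydroperoxide was read by Fe-XO absorbance ratio 573/405 nm.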
PTHR1 agonist: agonists of human PTHR1 parathyroid hormone receptor; Q03431; HEK293 GP2 PTHR1 cells, GloSensor cAMP luminescence, 1 h; Potency, µM (titrated, usually from 115 µM), for inactives: top-dose activation, usual class: activators; actives 0.075% (n = 410,000); note: nearly all actives have a fitted effect of over 55% in size
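HEK-293-derived GP2 cells expressing PTHR1 and a GloSensor cAMP reporter, 3,000/well, plated overnight, given luciferin plus IBMX (each 0.5 mM as added) for 1 h at 37 °C, then compound for 1 h at 37 °C. Luminescence was read after 15 min at room temperature.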
Glioma ERSR ind: induces the endoplasmic reticulum stress response in human glioma cells. Potency, µM, for inactives: top-dose activation, actives largely listed as activators. U87-MG GRP78 promoter luciferase reporter, 16 h. actives 0.02% (n = 420,000); note: series mostly up to about 76 µM; % of control where 0% means no effect; nearly all actives have a fitted effect of over 35% in size
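Stably transfected U87-MG glioma cells carrying a GRP78-based luciferase sensor; 16 h compound incubation. Luminescence end-point read 10 min after Bright-Glo addition at room temperature.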
* = called active by the depositor; i = inactive; ? = inconclusive; . = no result given; [ ] = another dose, or the depositor's remark. Only some compounds are listed: those with a hit (about 2.3% of all), similar ones and a draw of the others. Calls come from the whole dose curve; as a rule, active = well fitted curve in the direction sought with a large enough effect; inconclusive = small, poorly fitted or top-dose-only effect, or another doubt; inactive = no such curve, though single readings can be large; an effect the other way counts as inactive or inconclusive. Potency is the fitted concentration of half-maximal effect.

SMILES	GLS inhibitor	GLP-1R agonist	GLP1R inv ag	ALOX12 inh	PTHR1 agonist	Glioma ERSR ind
COc1cc(NC(=O)Nc2cccc(Cl)c2)c(OC)cc1NC(=O)CN1CCCCC1	15%	-15%	3.2µM*	6%	i	4%
CCCn1cnc2nc(COc3cc(NC(=O)COc4ccc(C)c(C)c4)ccc3C)cc(=O)n21	.	.	.	-17%	.	.
Clc1ccc(CNc2nc(CN3CCOCC3)nc3scc(-c4ccccc4)c23)cc1	7%	-3%	3.2µM*	17%	-37%	0%
N#C/C(=C\c1ccco1)C(=O)NC1CCCC1	.	.	.	40µM*	.	.
Cc1cc(C)c2cc(C(=O)OCC(=O)N3CCCCC3C)[nH]c2c1 (configuration not stated)	.	.	.	0%	.	.
Cc1ncoc1C(=O)N1CCC(F)(c2nc(-c3ccncc3)no2)CC1	.	.	.	51%	.	.
COc1cccc(-n2cc(CN(C)Cc3nc(Cc4cccc(F)c4)no3)cn2)c1	1%	0%	10µM*	?	-22%	0%
CCN(CC)CCCn1c(-c2ccc(COc3cc(C)ccc3Cl)cc2)n[nH]c1=S	.	.	.	35µM*	.	.
C=CCN(CC=C)C(=S)NC(=O)c1ccc(OC)cc1	-9%	1%	?	-17%	i	3%
O=[N+]([O-])c1ccccc1S(=O)(=O)Nc1ncccn1	0%	2%	1%	-6%	-71%	-1%
CC(C)(CO)NC(=O)C12CC3CCC(CC(C3)C1)C2	.	.	.	24%	.	.
N#Cc1c(NC(=O)CCN2C(=O)c3ccccc3C2=O)oc(-c2ccccc2)c1-c1ccccc1	8%	-4%	?	11%	i	-1%
Cc1ccc(-n2ncc(C(=O)NC3CCCCC3)c2N)cc1	.	.	.	-24%	.	.
CCc1ccc(/C=C(/CC(=O)O)c2nc3ccccc3s2)cc1	.	.	.	-6%	.	.
CC(O)(c1cccc(F)c1)c1nc(-c2ccncc2)cs1 (configuration not stated)	5%	-1%	?	6%	-26%	-5%
CC1CCC(NC(=O)Nc2cccs2)CC1 (configuration not stated)	-8%	2%	?	13µM*	-8%	3%
O=C(NCC(O)COc1cccc(C(F)(F)F)c1)C1CCC1 (configuration not stated)	.	.	.	7%	.	.
CO[C@@]1(NC(=O)CSCC#N)C(=O)N2C(C(=O)O)=C(CSc3nnnn3C)CS[C@@H]21	11µM*	-3%	4%	34%	-7%	-5%
CN(C)CCCNc1oc(-c2ccc(Cl)cc2)nc1C#N	17%	-11%	5µM*	?	-8%[57.5 µM]	1%
CCN1CCc2c(sc(N)c2C#N)C1	-23%	1%	1%	49%	i	-6%
CN(CC(O)COc1ccccc1F)C1CCCCC1 (configuration not stated)	0%	14%	16%	-5%	-13%	-4%
CN(C1CCCCC1)S(=O)(=O)c1ccc(S(=O)(=O)N2CCCC2)cc1	-2%	0%	4%	-3%[57.4 µM]	3%[57.5 µM]	-2%
CCCCC#Cc1ccc2c(c1)COc1c3ccccc3nn1-2	-6%	4%	-3%	-11%	-50%	2%
O=C(COc1ccc(Br)cc1)OCCCC(=O)c1ccccc1	.	.	.	-27%	.	.
O=C(c1ccoc1)N1CCC2(CC1)NC(=O)N(c1ccccc1Cl)N2	.	.	.	1.3µM*	.	.
SMILES	GLS inhibitor	GLP-1R agonist	GLP1R inv ag	ALOX12 inh	PTHR1 agonist	Glioma ERSR ind
CCCCCNCC(=O)Nc1cccc(C(=O)Nc2cccc(C(F)(F)F)c2)c1	-3%	12%	6.3µM*	?	-29%	-12%
CC(C)=CC[C@@H](O)C1=CC(=O)c2c(O)ccc(O)c2C1=O	.	.	.	2.2µM*	.	1%
Cc1ccccc1OCC(O)CN(Cc1ccccc1O)C1CCCCC1 (configuration not stated)	20%	4%	11µM*	4%	i	-5%
CN(CC(=O)Nc1c(Cl)cccc1Cl)C(=O)c1cc(-c2cccs2)nn1-c1ccccc1	5%	-5%	?	3%	-14%	4%
NC(=O)CC(c1ccccc1)c1ccc2c(c1)OCO2 (configuration not stated)	5%	-3%	-8%	14%	i	-3%
C=CCn1c(=O)/c(=C/c2ccc(C)o2)s/c1=C(/C#N)C(=O)c1ccccc1	8%	5%	11%	11µM*	15%	6%
O=C(c1ccccc1)N(Cc1ccco1)C1CC1	.	.	.	-7%	.	.
OC(CNCCNc1ncccc1C(F)(F)F)Cn1ccc2ccccc21 (configuration not stated)	-11%	22%	10µM*	-17%	i	-5%
Cc1ccc(CNc2nc(-c3ccco3)nn2S(C)(=O)=O)o1	.	.	.	-25%	.	.
O=C(COC(=O)Cc1n[nH]c(=O)c2ccccc12)NCC(=O)Nc1ccc(F)c(F)c1F	.	.	.	-7%	.	.
O=C(/C=C/c1ccco1)Oc1ccc(C(=S)N2CCOCC2)cc1	-13%	8%	3%	-5%	-20%	-4%
CCOC(=O)c1c(C)n(C)c2ccc(OCC(O)CNCCc3ccccc3)cc12 (configuration not stated)	-4%	3%	11µM*	?	i	-6%
CCCCCCSC1=C(C#N)C(c2ccc(O)cc2)CC(=O)N1 (configuration not stated)	18%	?	5µM*	?	-11%	-2%
Cc1cc(Nc2cccc(Cl)c2)nc2ccc(NC(=O)c3cccc(N(C)C)c3)cc12	1%	-3%	5.6µM*	-17%	i	2%
CSc1nnc(-c2ccccc2NC(=O)c2ccc(C)c(S(=O)(=O)N3CCCCCC3)c2)o1	.	.	.	3%	.	.
COc1ccc(NC(=O)c2cc3cccc(OC)c3oc2=Nc2ccc(C(=O)O)cc2)cc1OC	6.3µM*	15%	0%	-3%	-4%	3%
CN(C)c1ccc(-c2cncnc2-n2ccnc2)cc1	.	.	.	40µM*	.	-5%
CC(C)CC(=O)Nc1ccc2oc(-c3ccc(F)cc3)nc2c1	.	.	.	2%	.	.
COc1ccc(Nc2nc3ccccc3c3nnc(C)n23)cc1Cl	1%	.	16%	3.2µM*	20%	4%

High-throughput results (PubChem BioAssay)
